Experimental findings from PubChem BioAssay AID2685 (National Center for Advancing Translational Sciences (NCATS), 2010) are described below.

SMILES strings stand for the structures. The whole screen tested about 320,000 compounds, of which about 2,100 (0.66%) were called active. Roughly 53% stayed inconclusive and do not appear here. The sample holds actives, similar compounds and a random draw of the others, so the mix is not that of the screen. Calls follow the shape of the dose curve; as a rule, active = well fitted inhibition curve with a large enough effect in the signal ratio, with a control signal flat (not every such curve was filed as active); inconclusive = small, poorly fitted or top-dose-only effect, or effect the other way, or a change in a side signal; inactive = flat fitted curve, though single readings scatter; the % refers to the signal ratio.
Potency is read from the fitted curve at half-maximal effect.

The test can be described thus: qHTS Assay for Lipid Storage Modulators in Drosophila S3 Cells.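 As to cell number change: cells counted by Cell Tracker Red CMTPX staining in the red channel.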 As to lipid storage change, negative = inhibition: % is scaled to controls: 0 for no effect and ±100 for the full control effect. The settings on record: BODIPY lipid droplet fluorescence, 18-24 h, cells fed with added oleic acid; cell number change: measured here: cell count max response; series mostly up to 46.1 µM; lipid storage change, negative = inhibition: at the top concentration. An outline of the steps: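 Laser-scanning cytometry quantifies lipid droplet accumulation (500–530 nm total intensity; droplet/cell object ratio) in oleic acid-fed (400 uM added) Drosophila S3 cells treated with a concentration series. 20 uM Triacsin C defined 100% inhibition.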
`O=C(COc1ccc(/C=N/NC(=O)c2ccccc2O)cc1)Nc1ccccc1`: the cell number change amounted to -17.8% and the lipid storage change, negative = inhibition was 9.4% [at 9.22 µM] (inactive).
`CCOc1ccc(CCNC(=O)C2CCN(c3nn4c(=O)cc(C)nc4s3)CC2)cc1OCC`: the Potency is 5.8 µM (active) and the cell number change came to 3.17%.
With `NC(=NC(=O)c1ccc(OCC(F)(F)F)nc1)c1ccc(Cl)cc1`, the “lipid storage change, negative = inhibition” value is -1.51% (inactive) and the cell number change stood at -16.5%.
For `CCC(C)[C@H](NC(=O)NCc1ccccc1Cl)C(=O)O` (some centres not stated), the Potency was 29.1 µM (active) and the cell number change was -0.143%.
Take `CC(C)(C)c1cc(OS(C)(=O)=O)ccc1O`: the “lipid storage change, negative = inhibition” value is 9.4% (inactive) and the cell number change was -0.646%.
Regarding `O=S(=O)(c1cccc2nsnc12)N1CCN(C/C=C/c2ccccc2)CC1`, the “lipid storage change, negative = inhibition” value was 24.3% (inactive) and the cell number change was found to be 7.87%.
Consider `O=C(OCc1cc(Cl)ccc1OC(F)F)c1cncc(Br)c1`, for which the call was inactive.
In the case of `Cc1cccc(NC(=O)CCC(=O)N2CCOCC2)n1`, the “lipid storage change, negative = inhibition” value is 6.69% (inactive) and the cell number change is -0.208%.
For the compound `COc1cc(NC(=O)N[C@H](C(=O)O)C(C)C)cc(OC)c1`, the Potency is 5.8 µM (active) and the cell number change is -13.1%.
`Cc1c(C)n(Cc2ccccc2)c2ncnc(NCCCO)c12`: the compound was called inactive and the cell number change is 13.8%.
On to `CSC1=NC2(CCCCC2)C2=C(CCCC2)N1`, for which the Potency is 5.8 µM (active) and the cell number change was -4.54%.
For `NC(=O)c1c(NC(=O)c2ccc(F)cc2)sc2c1CCC2`, the Potency was 4.61 µM (active) and the cell number change is 5.61%.
In the case of `CC(=O)NC(c1ccccc1)c1c(O)ccc2ccccc12` (configuration not stated), the “lipid storage change, negative = inhibition” value is -3.87% (inactive) and the cell number change was 0.433%.
In the case of `CCOC(=O)C(NC(=O)c1ccc(F)cc1)(Nc1sc2c(c1C(N)=O)CCC2)C(F)(F)F` (configuration not stated), the “lipid storage change, negative = inhibition” value is 7.93% (inactive) and the cell number change is -0.472%.
Regarding `Cc1ccc(NC(=O)c2cn(CCC#N)nc2-c2cccs2)c([N+](=O)[O-])c1`, the “lipid storage change, negative = inhibition” value is -1.84% (inactive) and the cell number change was -4.62%.
On the same counts, the results for `Cc1ccc2nc(SCC(=O)Nc3ccc(Br)cc3)nc(=O)n2c1` are -21.1% (inactive) and -15.9%.
In the case of `CCOC(=O)Cc1csc(N/N=C/c2ccc(C(F)(F)F)cc2)n1`, the “lipid storage change, negative = inhibition” value is -8.86% (inactive) and the cell number change was -3.51%.
For the compound `CC(C)(C)N(Cc1ccccc1)C(=O)COC(=O)c1cccc([N+](=O)[O-])c1`, the compound was called inactive and the cell number change came out at 17.2%.
With `Cc1nnc2c(NC3CCCC3)nc3ccccc3n12`, the “lipid storage change, negative = inhibition” value was 9.47% (inactive) and the cell number change worked out at 9.22%.
For the compound `COc1ccc(OCCCC(=O)Nc2cccc([N+](=O)[O-])c2)cc1`, the “lipid storage change, negative = inhibition” value was -0.331% (inactive) and the cell number change was 10.1%.
For the compound `CCc1cc(=O)oc2c(C)c(OCC(=O)N3CC[C@@]4(O)CCCC[C@H]4C3)ccc12`, the “lipid storage change, negative = inhibition” value is -24.5% (inactive) and the cell number change is 2.62%.
On to `CCN(CC)c1ccc(/C=C(\C#N)C(N)=O)cc1`, for which the “lipid storage change, negative = inhibition” value is -7.84% (inactive) and the cell number change is -5.93%.
As to `Cc1cc(=O)oc(C)c1C(=O)Nc1ccc(Cl)cn1`, the “lipid storage change, negative = inhibition” value is -4.54% (inactive) and the cell number change came to 1.04%.
With `Cc1ccc(C(=O)N/C(=C\c2cccs2)C(=O)NCc2cccnc2)cc1`, the “lipid storage change, negative = inhibition” value was 15.8% (inactive) and the cell number change was 10.4%.
Turning to `CC[C@@H](NS(=O)(=O)c1ccc(C)cc1)C(=O)Oc1ccc2c3c(c(=O)oc2c1)CCC3`, the “lipid storage change, negative = inhibition” value is -5.22% (inactive) and the cell number change was 4.66%.
As to `Cc1ccc(C)c(-n2c(SCC(=O)O)nc3sc4c(c3c2=O)CCCC4)c1`, the Potency is 0.116 µM (active) and the cell number change is 13%.
On to `CCOC(=O)N1CCN(C(=O)CCCCCn2c(=S)[nH]c3ccsc3c2=O)CC1`, for which the “lipid storage change, negative = inhibition” value was 14.1% (inactive) and the cell number change is 6.09%.
In the same order, the values of `COc1ccc(NC(=O)CSc2nnnn2C2CCCC2)cc1` are 15% (inactive) and 9.25%.
Regarding `O=C(Cn1cnc2ccccc2c1=O)NCCC(=O)Nc1ccccc1C(F)(F)F`, the Potency was 0.0651 µM (active) and the cell number change was -3.75%.
On to `CC1CN(S(=O)(=O)c2cccc(C(=O)Nc3ccccc3N3CCCCC3)c2)CC(C)O1` (configuration not stated), for which the Potency is 23.1 µM (active) and the cell number change was -19.1%.
As to `CC(=O)NN1C(=O)c2ccccc2NC1c1cccc([N+](=O)[O-])c1` (configuration not stated), the “lipid storage change, negative = inhibition” value was 0.744% (inactive) and the cell number change was -1.27%.
Take `O=C(c1ccccc1)N1CCN(CC(O)COc2ccc(Br)cc2)CC1` (configuration not stated): the result was inactive.
With `Cc1nc(Cl)sc1C(=O)Nc1ccccc1Cl`, the outcome was inactive and the cell number change is -11.3%.
As for `O=C(O)c1ccccc1C(=O)N1CCN(c2ccccc2)CC1`, the “lipid storage change, negative = inhibition” value is -1.29% (inactive) and the cell number change was 0.845%.
On to `Cn1c2ccccc2c(=O)c2ccc(C#Cc3ccc(N)cc3)cc21`, for which the “lipid storage change, negative = inhibition” value was -0.819% (inactive) and the cell number change was 2.27%.
Turning to `C=CCn1c(O)c(C=Nc2ccccc2)sc1=S`, the “lipid storage change, negative = inhibition” value was 12.5% (inactive) and the cell number change was 8.83%.
In the same order, the values of `O=S1(=O)N=C(Oc2cccc3ccccc23)c2ccccc21` are -0.954% (inactive) and 3.24%.
In the same order, the values of `CN(CC(=O)Nc1cccc(F)c1)C(=O)c1cc(=O)[nH]c2ccccc12` are -3.39% (inactive) and 6.52%.
With `COc1ccc(C(=O)Nc2cccc(S(=O)(=O)NC3=NCCCCC3)c2)cc1`, the “lipid storage change, negative = inhibition” value was 10.1% (inactive) and the cell number change is -1.04%.
For the compound `O=C(NN(CC(O)COc1ccccc1)CC(O)COc1ccccc1)c1ccccc1` (configuration not stated), the “lipid storage change, negative = inhibition” value was -2.08% (inactive) and the cell number change was -5.14%.
On the same counts, the results for `Cc1c(NC(=O)c2n[nH]c(=O)c3ccccc23)c(=O)n(-c2ccccc2)n1C` are -4.65% (inactive) and 5.44%.
With `Cc1cccc(NC(=O)NCC(c2ccc(F)cc2)N2CCN(C)CC2)c1` (configuration not stated), the compound was called inactive.
Take `CCOC(=O)CCc1c(C)nc2cc(-c3ccc(F)cc3)[nH]n2c1=O`: the “lipid storage change, negative = inhibition” value was -1.04% (inactive) and the cell number change was -12%.
In the same order, the values of `CCOc1ccc(N2C(=O)c3cccnc3C2=O)cc1` are 12.3% (inactive) and -11.4%.
In the case of `Cc1ccc(N(CC(=O)NC2CCCCC2C)S(=O)(=O)c2c(C)nn(C)c2C)cc1` (configuration not stated), the Potency was 25.9 µM (active) and the cell number change was -1.91%.
